# Bioassay records as filed in PubChem.
# This is a sample that favours compounds with a hit; in the whole collection about 8.6% have one here.
# MARV entry inh = blocks Marburg virus binding or cell entry; Marburg virus pseudotype entry/binding inhibition, cell-based; Potency, µM (top dose mostly 49.2 µM), without a hit: top-dose activity change, negative = inhibition, usual class: inhibitors; actives 6.5% (n = 18,000); AID 720532
# LASV entry inh = blocks Lassa virus binding or cell entry. Lassa virus pseudotyped entry inhibition, cell-based qHTS. Potency, µM (doses to about 49.2 µM), for the others: top-dose activity change, negative = inhibition, usual class: inhibitors. actives 4.1% (n = 18,000)
# An asterisk follows results filed as active; ? = inconclusive; . = not tested or not shown; ! = not confirmed by another sample; [ ] = another dose, or the depositor's remark. Calls follow the shape of the full dose curve; tested in HEK293 cells. % is scaled to controls: 0 for no effect and ±100 for the full control effect; potency is read from the fitted curve at half-maximal effect.
SMILES,MARV entry inh,LASV entry inh
COc1ccccc1N1CCN(C[C@@H](C(=O)NC(C)(C)C)c2ccccc2)CC1,-30%,-16%
O=C(Nc1cccc(Cl)c1)OCC#CCCl,11µM*,-29%
COC(=O)CC=C1c2ccccc2OC[C@@H](OC)[C@H]1C,2%[8.59 µM],-25%[8.59 µM]
O=C1C2=C(C(=O)c3ccccc31)[C@H]1O[C@](c3ccsc3)(Cc3c1ccc1ccccc31)O2,15%[8.59 µM],3%[8.59 µM]
COc1ccc([C@]23Cc4cc(OC)c(OC)cc4[C@H](O2)C2=C(CC4(CCCCC4)OC2=O)O3)cc1,2%[8.59 µM],-3%[8.59 µM]
Cc1ccc(S(=O)(=O)N2CCCN(S(=O)(=O)c3ccccc3Br)CC2)cc1,35%,.
OC(c1ccc2c(c1)CN(Cc1cccc3nccnc13)CCO2)C1CCCCC1 (centres undefined),-7%,-1%
CC(C)(C)N1C(=O)[C@@H]2[C@H]3[C@H](O)[C@H](O)CC(=NOCc4ccccc4)[C@H]3CC[C@H]2C1=O,-9%[8.59 µM],-3%[8.59 µM]
COc1cc2c(cc1OC)[C@@H]1O[C@](CCCCN3C(=O)c4ccccc4C3=O)(C2)OC2=C1C(=O)OC1(CCCCC1)C2,28%[8.59 µM],-13%[8.59 µM]
CCOC(=O)Nc1ccc2c(c1)N(C(=O)CN(C)C)c1ccccc1CC2,40µM*,?
CCCNC(=O)OC[C@H]1O[C@H](CCON=C(C)CCN2CCCc3nc(C)c(C)cc32)C=C[C@H]1Oc1ccc(OC)cc1,?,28%[8.59 µM]
CC[C@@]1(O)C(=O)OCc2c1cc1n(c2=O)Cc2cc3cc(O)ccc3nc2-1,?,0.11µM*
C=CCC(C)(O)c1cccc(C(F)(F)F)c1 (centres undefined),3%,-10%
CN(C)CCOc1ccccc1Cc1ccccc1 (tested in a mixture with another compound),?,-24%
CCC(=O)O[C@H]1CC[C@H]2[C@@H]3CCc4cc(O)ccc4[C@H]3CC[C@]12C,-30%,?
O=C1C(SCCO)=C(SCCO)C(=O)c2ccccc21,3.5µM*,8.9µM*
COc1cc(/C=C/C(=O)N2CCN(CC(=O)N3CCCC3)CC2)cc(OC)c1OC,12%,-12%
CCn1c(-c2nonc2N)nc2c(C#CC(C)(C)O)ncc(OCC3CCNCC3)c21,1.8µM*,.
CCCNC(=O)OC[C@H]1O[C@H](CCON=C(C)CCC(=O)OC[C@H]2O[C@H](C#Cc3ccccc3)C=C[C@H]2Oc2ccc(C)cc2)C=C[C@H]1Oc1ccc(OC)cc1,-29%[8.59 µM],4%[8.59 µM]
C[C@@H]1CCC2[C@@H](C)[C@@H](O)O[C@@H]3O[C@@]4(C)CC[C@@H]1[C@@]23OO4 (some centres undefined),1.3µM*,0.63µM*
CC(C)CC(NC(=O)CN)C(=O)NC(Cc1ccccc1)C(=O)O (centres undefined),13%,1%
CC(=O)OC1CCC23C(=O)OC45CCC(C6=CC(=O)OC6)C4(C)CCC2C5CCC3(O)C1 (centres undefined),0.56µM*,1.3µM*
CC(C)C(=O)NC(=O)[C@@H]1CCCN1C(=O)C=Cc1ccccc1,1%[8.59 µM],25%[8.59 µM]
COc1ccc(O[C@H]2C=C[C@@H](c3ccccc3)O[C@H]2CON=C(C)CCN2CCCc3nc(C)c(C)cc32)cc1,?,2%[8.59 µM]
O[C@H]1CN(CC2CCCCC2)[C@@H](c2ccccc2)C[C@H]1n1cc(C2CC2)nn1,?,-7%
SMILES,MARV entry inh,LASV entry inh
CN1CC(CNC(=O)OCc2ccccc2)CC2c3cccc4c3c(cn4C)CC21 (centres undefined),10µM*,?
COc1cc(OC)c2c(=O)c(-c3ccccc3)c(C)oc2c1OC,12%,2%
C[N+](C)(C)CCOC(=O)C(O)(c1ccccc1)c1ccccc1,-10%,-17%
C#CCN1C(=O)CC[C@@]23C1=NC(C(=O)OC)=C(C(=O)OC)[C@@H]2N(CC=C(C)C)c1ccccc13,15%[8.59 µM],.
O=C(NC[C@@H]1CCCN2CCCC[C@H]12)c1cnn(-c2nccc(-c3cc4ccccc4o3)n2)c1C1CC1,11µM*,?
O=C(c1cccs1)N1C[C@@H](O)[C@@H](n2cc(C3CC3)nn2)C[C@@H]1c1ccc(Cl)cc1,7%,.
CCCCN(CCCC)Cc1cc(=O)oc2cc(C)cc(C)c12,-25%,6%
O=C(O)Cc1ccccc1Oc1ccc(Cl)cc1Cl,2%,-15%
COC(=O)CC=C[C@@H](C)[C@H](OC)c1ccccc1Br,0.6µM*!,?
CN(C)CCCN1c2ccccc2Sc2ccc(Cl)cc21,16µM*,?
Cc1ccc2c(-c3ccnc(Nc4ccccc4)n3)c(-c3ccc(F)cc3)nn2n1,3.5µM*,?
CCC1CN2CCc3cc(OC)c(OC)cc3C2CC1CC1NCCc2cc(OC)c(OC)cc21 (centres undefined),5µM*,5.6µM*
